This is an account of results in PubChem BioAssay (EPA / NIEHS).

Assay [1] can be described thus: ATG_CRE_CIS: Attagene CIS-FACTORIAL HepG2 Assay for human cAMP Responsive Element (CRE) binding protein 3 (AID 2282926). To be noted: HepG2 CRE cis-reporter, Attagene multiplexed mRNA; actives raise or lower the signal. The gist of the method:
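Endogenous transcription factor activity read via CRE-regulated reporter transcripts in transfected HepG2 cells. After 24 h exposure, RNA was reverse-transcribed, amplified, fluorescently labelled and sized by capillary electrophoresis; gain or loss fitted against DMSO.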

Assay [2] deals with CCAAT/enhancer-binding protein beta (Homo sapiens) (UniProt P17676). The experiment in a line: ATG_C_EBP_CIS: Attagene CIS-FACTORIAL HepG2 Assay for human CCAAT/Enhancer Binding Protein (C/EBP) beta (AID 2282927). The settings on record: HepG2 Attagene cis-factorial transcription factor reporter; actives raise or lower the signal. The gist of the method: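 Endogenous transcription factor activity in human liver HepG2 cells is inferred from induction of a CEBPB-linked reporter mRNA. Exposure lasts 24 h; activity is fitted in both directions relative to DMSO.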

Assay [3] in a line: ATG_CMV_CIS: Attagene CIS-FACTORIAL HepG2 Assay for human CMV (Internal Marker) (AID 2282928).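 Note: endpoint acts as a background internal control marker rather than a target.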 The settings on record: HepG2 CMV promoter reporter, transcription factor profiling; actives raise or lower the signal. Summed up: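 Readout: fluorescent reporter cDNA fragments separated by capillary electrophoresis after RT-PCR and HpaI cut. Cells: HepG2 carrying transfected cis-promoter reporter constructs, dosed 24 h. Endpoint serves as background internal-marker control, fit bidirectionally versus DMSO.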

A short description of assay [4]: ATG_AP_1_CIS: Attagene CIS-FACTORIAL HepG2 Assay for human Activator Protein 1 (AP-1) (AID 2282931). To be noted: HepG2 Attagene cis-factorial AP-1 reporter mRNA; actives raise or lower the signal. The gist of the method: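 Reporter transcripts were measured 24 h after dosing by RT-PCR and capillary electrophoresis of fluorescent fragments. Cells: HepG2 carrying transfected cis-regulated reporter constructs reading endogenous factor activity. Gain or loss fitted against DMSO.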

A short description of assay [5]: ATG_AP_2_CIS: Attagene CIS-FACTORIAL HepG2 Assay for human Activator Protein 2 (AP-2) (AID 2282932). To be noted: HepG2 AP-2 cis-reporter, Attagene transcription factor profiling; actives raise or lower the signal. Summed up: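 Transiently transfected HepG2 cells are exposed to chemical for 24 h. Reporter transcripts are then measured as fluorescence following RT-PCR and capillary separation, and gain- or loss-of-signal is fitted relative to DMSO.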

Assay [6] in a line: ATG_BRE_CIS: Attagene CIS-FACTORIAL HepG2 Assay for human Bone Morphogenetic Protein (BMP) Response Element (BRE) (AID 2282933). The settings on record: HepG2 BMP response element reporter, Attagene transcription factor profiling; actives raise or lower the signal. The gist of the method: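 Endogenous transcription factor activity read in transiently transfected HepG2 cells after 24 h chemical exposure. Bidirectional curve fitting against DMSO; readout is reporter transcript level by RT-PCR with capillary electrophoresis of labelled products.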

Assay [7] addresses Transcription factor E2F1 (Homo sapiens) (UniProt Q01094). In words: ATG_E2F_CIS: Attagene CIS-FACTORIAL HepG2 Assay for human E2F Transcription Factor 1 (AID 2282935). To be noted: HepG2 Attagene cis-reporter, E2F reporter RNA transcripts; actives raise or lower the signal. The gist of the method:
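Fluorescent RT-PCR products, digested with HpaI for 2 h at 37 C, are separated by capillary electrophoresis. Source RNA comes from transfected HepG2 cultures treated for 24 h.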

The nature of assay [8]: ATG_E_Box_CIS: Attagene CIS-FACTORIAL HepG2 Assay for human Enhancer Box (E-box) (AID 2282936). To be noted: HepG2 E-box cis-reporter transcription, actives raise or lower the signal. Summed up: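 Fluorescent reporter fragments separated by capillary electrophoresis gave the signal; mRNA came from HepG2 cells transfected with cis-element reporters and treated 24 h. Curves fitted bidirectionally relative to DMSO controls.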

A short description of assay [9]: ATG_M_61_CIS: Attagene CIS-FACTORIAL HepG2 Assay for M61 Transcription Factor (Internal Marker) (AID 2282937). To be noted: HepG2 Attagene CIS-FACTORIAL M61 internal marker reporter; actives raise or lower the signal. Summed up:
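Readout: fluorescent reporter mRNA fragments resolved by capillary electrophoresis after RT-PCR. Transiently transfected human HepG2 cells carried MRTU constructs reporting endogenous TF activity; 24 h chemical exposure; gain or loss of signal fitted relative to DMSO.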

Assay [10] is described as follows: ATG_EGR_CIS: Attagene CIS-FACTORIAL HepG2 Assay for human Early Growth Response 1 (EGR1) (AID 2282938). The settings on record: HepG2 Attagene CIS-FACTORIAL EGR reporter mRNA; actives raise or lower the signal. The gist of the method: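 Read-out: fluorescent reporter-mRNA fragments resolved by capillary electrophoresis after RT-PCR, 24 h post-dose in transiently transfected HepG2. Endogenous transcription-factor activity reported via cis-element-regulated reporter units; gain or loss fitted relative to DMSO.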

The nature of assay [11]: ATG_M_19_CIS: Attagene CIS-FACTORIAL HepG2 Assay for M19 Transcription Factor (Internal Marker) (AID 2282939). To be noted: HepG2 Attagene CIS-FACTORIAL M19 internal marker reporter; actives raise or lower the signal. Summed up:
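Internal marker readout, fitted in both directions against DMSO, from HepG2 cells carrying transfected cis-element reporter constructs; RT-PCR and capillary electrophoresis of reporter mRNA after 24 h exposure.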

Assay [12] in a line: ATG_GATA_CIS: Attagene CIS-FACTORIAL HepG2 Assay for human GATA Binding Protein (AID 2282944). The settings on record: HepG2 GATA cis-element reporter, Attagene multiplex mRNA; actives raise or lower the signal. Summed up: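 Reporter transcripts from a GATA cis-regulated unit, among multiplexed reporters in transfected HepG2 cells, were measured by RT-PCR with capillary electrophoresis after 24 h dosing. Induction or loss scored relative to DMSO.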

A short description of assay [13]: ATG_GLI_CIS: Attagene CIS-FACTORIAL HepG2 Assay for human Zinc Finger Protein GLI1 (AID 2282945). The settings on record: HepG2, Attagene cis-factorial reporter mRNA, GLI element; actives raise or lower the signal. Summed up: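 Bidirectional curve fits relative to DMSO, using reporter mRNA levels from RT-PCR plus capillary electrophoresis. Cells were HepG2 transiently carrying cis-regulated reporter constructs, harvested 24 h after dosing.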

The nature of assay [14]: ATG_ISRE_CIS: Attagene CIS-FACTORIAL HepG2 Assay for human Interferon Regulatory Factor 1 (IRF1) binding to an Interferon-Stimulated Response Element (ISRE) (AID 2282948). The settings on record: HepG2 ISRE cis-reporter (Attagene), mRNA transcription readout; actives raise or lower the signal. The gist of the method: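 Read-out: fluorescent RT-PCR products resolved by capillary electrophoresis, reporting endogenous transcription factor activity via ISRE-driven reporter mRNA in transfected HepG2 cells dosed for 24 h; gain or loss fitted relative to DMSO.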

Assay [15] in a line: ATG_M_32_CIS: Attagene CIS-FACTORIAL HepG2 Assay for M32 Transcription Factor (Internal Marker) (AID 2282949).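 Note: background control marker of the multiplexed CIS panel rather than a real target.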 To be noted: HepG2 Attagene cis-factorial M32 reporter, mRNA; actives raise or lower the signal. Summed up: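 Transient MRTU transfection of HepG2; 24 h compound treatment; TriZol RNA, oligo(dT) RT, reporter PCR, 6-FAM primer extension, HpaI cut, CE. Gain/loss of signal vs DMSO.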

A short description of assay [16]: ATG_MRE_CIS: Attagene CIS-FACTORIAL HepG2 Assay for human Metal Responsive Element (MRE) (AID 2282954). To be noted: HepG2 MRE cis-reporter transcription, Attagene multiplex; actives raise or lower the signal. Summed up: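 Multiplexed cis-reporter assay in human HepG2 liver cells, 24 h incubation with test chemical. Reporter transcripts measured by RT-PCR and capillary electrophoresis; values from bidirectional curve fitting versus DMSO.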

The target in assay [17] is Paired box protein Pax-6 (Homo sapiens) (UniProt P26367). The experiment in a line: ATG_Pax6_CIS: Attagene CIS-FACTORIAL HepG2 Assay for human Paired Box 6 (PAX6) (AID 2282956). To be noted: HepG2 CIS-FACTORIAL PAX6 reporter transcription, RNA readout; actives raise or lower the signal. The gist of the method:
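Readout: reporter transcript fluorescence after RT-PCR and capillary electrophoresis. Cells: HepG2, transiently transfected with cis-regulated MRTUs. Exposure 24 h. Gain or loss of signal fitted bidirectionally relative to DMSO.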

Assay [18] is described as follows: ATG_PXRE_CIS: Attagene CIS-FACTORIAL HepG2 Assay for human Pregnane X Receptor Element (PXRE) (AID 2282957). The settings on record: HepG2 Attagene CIS-FACTORIAL PXRE reporter, mRNA; actives raise or lower the signal. The gist of the method: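 Reporter transcripts under endogenous PXR-responsive cis-regulation quantified from total RNA of transfected HepG2 cells 24 h post-dosing, via RT-PCR with fluorescent primer extension and capillary electrophoresis. Gain or loss of signal fitted against DMSO baseline.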

The target in assay [19] is Transcription factor Sp1 (Homo sapiens) (UniProt P08047). The experiment in a line: ATG_Sp1_CIS: Attagene CIS-FACTORIAL HepG2 Assay for human Specificity Protein 1 (Sp1) (AID 2282961). To be noted: HepG2 Sp1 cis-reporter transcription, actives raise or lower the signal. The gist of the method: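 Read-out: fluorescence of 6-FAM-labeled, HpaI-digested RT-PCR products separated by capillary electrophoresis. HepG2 cells carried transfected cis-element reporter units and were exposed to chemicals for 24 h; gain or loss of signal fitted relative to DMSO.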

In assay [20] the target is Signal transducer and activator of transcription 3 (Homo sapiens) (UniProt P40763). In words: ATG_STAT3_CIS: Attagene CIS-FACTORIAL HepG2 Assay for human Signal Transducer and Activator of Transcription 3 (STAT3) (AID 2282963). To be noted: HepG2, Attagene cis-factorial STAT3 reporter transcription; actives raise or lower the signal. The gist of the method:
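Cis-factorial format: endogenous transcription factors in HepG2 drive transfected reporter units. After 24 h treatment, reporter RNA was reverse-transcribed, amplified, FAM-labelled and HpaI-digested before CE analysis; activity scored in both directions against DMSO.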

SMILES strings stand for the structures. The source made the active and inactive calls. Rule for the calls: active = hit-call score of the fitted dose curve at least 0.9, where 1 is the maximum; inactive = score below 0.9.

Chain of Signal transducer and activator of transcription 3 (Homo sapiens) (P40763 whole entry, looked up): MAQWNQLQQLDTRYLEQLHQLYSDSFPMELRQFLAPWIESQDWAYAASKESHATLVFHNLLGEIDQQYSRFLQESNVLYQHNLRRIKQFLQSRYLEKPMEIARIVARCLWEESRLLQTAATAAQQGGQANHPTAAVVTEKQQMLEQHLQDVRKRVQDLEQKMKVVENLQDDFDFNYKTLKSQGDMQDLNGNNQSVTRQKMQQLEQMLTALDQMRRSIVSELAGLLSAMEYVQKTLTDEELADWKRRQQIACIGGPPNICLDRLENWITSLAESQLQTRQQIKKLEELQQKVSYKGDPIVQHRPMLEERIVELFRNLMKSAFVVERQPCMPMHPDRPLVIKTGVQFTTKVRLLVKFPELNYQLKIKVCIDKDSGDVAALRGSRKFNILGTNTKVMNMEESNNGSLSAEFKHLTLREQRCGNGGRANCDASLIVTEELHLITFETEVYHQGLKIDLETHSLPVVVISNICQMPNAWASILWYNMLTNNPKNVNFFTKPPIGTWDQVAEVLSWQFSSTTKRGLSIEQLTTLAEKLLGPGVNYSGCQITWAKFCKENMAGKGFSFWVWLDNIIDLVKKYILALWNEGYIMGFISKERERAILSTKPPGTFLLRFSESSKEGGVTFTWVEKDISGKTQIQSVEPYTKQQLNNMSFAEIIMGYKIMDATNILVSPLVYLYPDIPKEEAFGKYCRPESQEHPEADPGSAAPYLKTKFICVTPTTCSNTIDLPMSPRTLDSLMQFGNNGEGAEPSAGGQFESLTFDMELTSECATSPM
Chain of Transcription factor Sp1 (Homo sapiens) (P08047 whole entry, looked up): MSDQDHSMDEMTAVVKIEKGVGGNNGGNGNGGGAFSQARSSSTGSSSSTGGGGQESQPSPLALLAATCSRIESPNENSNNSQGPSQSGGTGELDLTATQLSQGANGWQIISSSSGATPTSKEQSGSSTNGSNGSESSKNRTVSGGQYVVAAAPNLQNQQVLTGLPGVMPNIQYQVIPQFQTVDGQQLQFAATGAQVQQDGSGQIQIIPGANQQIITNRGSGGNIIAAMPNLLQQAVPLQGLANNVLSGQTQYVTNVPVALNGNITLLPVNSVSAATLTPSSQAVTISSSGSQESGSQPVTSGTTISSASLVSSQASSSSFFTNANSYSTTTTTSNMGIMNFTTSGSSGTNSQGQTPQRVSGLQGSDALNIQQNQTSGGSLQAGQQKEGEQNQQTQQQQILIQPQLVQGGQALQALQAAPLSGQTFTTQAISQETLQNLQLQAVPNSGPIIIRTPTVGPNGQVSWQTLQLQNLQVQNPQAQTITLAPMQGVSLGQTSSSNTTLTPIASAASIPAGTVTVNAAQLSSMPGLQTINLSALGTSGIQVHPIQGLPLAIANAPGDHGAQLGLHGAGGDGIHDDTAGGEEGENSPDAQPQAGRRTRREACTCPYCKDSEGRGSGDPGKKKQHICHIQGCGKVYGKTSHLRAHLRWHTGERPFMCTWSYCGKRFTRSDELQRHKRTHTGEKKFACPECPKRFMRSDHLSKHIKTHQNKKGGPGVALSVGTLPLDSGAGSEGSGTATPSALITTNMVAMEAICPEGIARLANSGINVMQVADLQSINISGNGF
Chain of Paired box protein Pax-6 (Homo sapiens) (P26367 whole entry, looked up): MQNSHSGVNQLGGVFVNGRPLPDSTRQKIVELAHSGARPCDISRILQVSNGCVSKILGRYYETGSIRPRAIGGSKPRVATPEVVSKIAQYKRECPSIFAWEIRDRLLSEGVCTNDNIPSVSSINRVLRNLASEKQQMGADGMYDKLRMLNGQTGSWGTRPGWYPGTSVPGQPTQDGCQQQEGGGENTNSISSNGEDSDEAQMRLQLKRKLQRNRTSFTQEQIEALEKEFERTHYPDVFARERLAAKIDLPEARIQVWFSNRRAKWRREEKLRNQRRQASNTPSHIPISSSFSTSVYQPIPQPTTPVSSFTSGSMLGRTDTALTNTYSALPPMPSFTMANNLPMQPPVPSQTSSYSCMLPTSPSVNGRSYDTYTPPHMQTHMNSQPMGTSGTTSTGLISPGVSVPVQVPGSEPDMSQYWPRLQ
Chain of Transcription factor E2F1 (Homo sapiens) (Q01094 whole entry, looked up): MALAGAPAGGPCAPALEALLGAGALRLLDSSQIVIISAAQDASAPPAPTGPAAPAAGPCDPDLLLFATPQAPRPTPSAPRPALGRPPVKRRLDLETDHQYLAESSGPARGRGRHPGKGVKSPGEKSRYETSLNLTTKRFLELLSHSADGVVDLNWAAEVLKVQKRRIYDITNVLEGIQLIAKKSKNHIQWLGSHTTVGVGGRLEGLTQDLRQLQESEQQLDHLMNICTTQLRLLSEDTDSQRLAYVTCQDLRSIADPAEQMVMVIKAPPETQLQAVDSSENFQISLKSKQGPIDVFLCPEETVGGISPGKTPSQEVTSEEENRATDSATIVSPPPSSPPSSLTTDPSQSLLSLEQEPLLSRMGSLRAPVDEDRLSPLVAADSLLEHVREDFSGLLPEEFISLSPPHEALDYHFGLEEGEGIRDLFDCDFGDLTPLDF
Chain of CCAAT/enhancer-binding protein beta (Homo sapiens) (P17676 whole entry, looked up): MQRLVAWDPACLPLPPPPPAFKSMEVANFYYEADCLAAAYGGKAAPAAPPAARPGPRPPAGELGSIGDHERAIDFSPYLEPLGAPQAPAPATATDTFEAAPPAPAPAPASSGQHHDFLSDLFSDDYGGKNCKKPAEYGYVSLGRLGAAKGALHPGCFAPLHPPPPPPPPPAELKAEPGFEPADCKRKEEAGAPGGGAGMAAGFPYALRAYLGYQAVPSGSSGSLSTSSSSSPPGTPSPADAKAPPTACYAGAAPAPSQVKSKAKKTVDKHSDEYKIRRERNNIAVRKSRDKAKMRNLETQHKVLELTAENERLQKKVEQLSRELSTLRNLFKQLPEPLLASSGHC

For the compound `CCCCCCCC#N`, the outcome in [1], in [2], in assay [3], in [4], in assay [5] and in [6] was inactive. In addition, the call in assay [7], in [8], in assay [9], in assay [10], in [11] and in [12] was inactive. Also, the compound was classed as inactive in [13], in [14], in assay [15], in assay [16], in assay [17] and in assay [18]. In addition, the outcome in assay [19] and in assay [20] was inactive.

For `CC=CC(=O)O`, the compound was classed as inactive in assay [1], in [2], in [3], in assay [4], in [5] and in assay [6]. Besides, the outcome in assay [7], in assay [8], in [9], in assay [10], in [11] and in assay [12] was inactive. In addition, the call in assay [13], in [14], in assay [15], in assay [16], in assay [17] and in assay [18] was inactive. The result in [19] and in assay [20] was inactive.

The term AC50 denotes the concentration giving half of the maximal activity seen. For the compound `CCOc1ccc2c(c1)C(C)CC(C)(C)N2` (stereo not given), the compound was classed as inactive in [1], in [2], in assay [3], in assay [4], in assay [5] and in assay [6]. Moreover, the result in assay [7], in [8], in [9], in assay [10], in [11] and in [12] was inactive. The call in [13], in assay [14], in [15], in assay [16], in [17] and in assay [19] was inactive. Besides, the call in assay [20] was inactive. The concentration at half-maximal activity (AC50) in [18] is 2000 nM (active).

For `CCC(C)NC(N)=O` (stereo not given), the result in assay [1], in assay [2], in assay [3], in assay [4], in assay [5] and in [6] was inactive. The compound was called inactive in assay [7], in assay [8], in assay [9], in assay [10], in assay [11] and in [12]. Also, the call in [13], in assay [14], in [15], in assay [16], in assay [17] and in assay [18] was inactive. For the same compound, the outcome in assay [19] and in [20] was inactive.
